From PubChem BioAssay (NCI) come the findings set out here.

Structures are written as SMILES. This is part of a sample that, as a whole, favours compounds with a hit. Of some 83,000 tested, about 20% had one in any assay.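 A percent growth of 40 corresponds to 60% growth inhibition; 0 means no net growth; -100 means all cells died. Active threshold: below 10.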 Values without a mark were called inactive. The source made the active and inactive calls.

Common to all, as to test: NCI-60 one-dose screen, 48 h (100 = growth as untreated, 0 = no growth, -100 = all killed)
Common to all, as to details: 10 µM

Assay [1] has as its system SR leukemia.
For assay [2], the system named is RPMI-8226 leukemia.
In assay [3] the test system is OVCAR-8 ovarian.
Assay [4] concerns OVCAR-5 ovarian.
For assay [5], the system named is OVCAR-4 ovarian.
Assay [6] deals with SK-OV-3 ovarian.
In assay [7] the test system is IGROV1 ovarian.
For assay [8], the system named is OVCAR-3 ovarian.
Assay [9] concerns HS 578T breast.
In assay [10] the test system is NCI/ADR-RES ovarian.
Assay [11] concerns T-47D breast.
The subject of assay [12] is BT-549 breast.
Assay [13] has as its system MDA-MB-435 melanoma.
The subject of assay [14] is SW-620 colon.
In assay [15] the test system is HCT-116 colon.
Assay [16] concerns HCC-2998 colon.
For assay [17], the system named is KM12 colon.
Assay [18] deals with MCF7 breast.

As for `C#CCn1c(-c2cccc(OCCCCl)c2)nc2c1c(=O)n(C)c(=O)n2C`, the growth in assay [1] is 43.6%; in assay [2], 10.5%; in assay [3], 54.8%; in assay [4], 98.9%; in assay [5], 57%; in assay [6], 93.7%. Besides, the growth in assay [7] was 73.9%; in [8], 58.1%; in assay [9], 99%; in assay [10], 66.1%; in assay [11], 18%; in assay [12], 13.8%. The growth in assay [13] is 78.9%; in assay [14], 95%; in assay [15], 51.9%; in [16], 104%; in [17], 56.5%.
On to `CC(=O)Nc1ccc2c(c1)C(N1CC3CCC(CC3)C1)c1ccccc1-2` (stereo not given), for which the growth in [1] was 0.162% (active); in [2] it was 52.5%; in [3], 88.3%; in assay [4], 95.8%; in [5], 65.9%; in assay [6], 91.4%. The growth in assay [7] is 92.9%; in assay [8] it was 100%; in [9] it was 83.2%; in assay [10], 88.6%; in assay [11], 66.6%; in [12], 126%. Besides, the growth is 99.4% in assay [13]; 83.8% in assay [14]; 96.7% in assay [18]; 71.9% in assay [15]; 99.5% in assay [16]; 80.7% in [17].
For the compound `NC(=O)C1CCCN(Cc2c[nH]c3ccccc23)C1` (stereo not given), the growth in assay [1] is 96.9%; in assay [2], 105%; in assay [3], 98.3%; in [4], 99.8%; in assay [5] it was 108%; in assay [6], 100%. Besides, the growth in [7] was 102%; in [8], 104%; in assay [9], 96.6%; in assay [10] it was 94.8%; in assay [11], 92.8%; in assay [12], 105%. The growth in assay [13] was 108%; in assay [14], 99.5%; in assay [15] it was 103%; in assay [16] it was 100%; in assay [17] it was 102%.
Turning to `Cc1ccc2oc(=O)cc(/C(=C3/C=CC=N3)c3ccc[nH]3)c2c1`, the growth was -9.31% (active) in [1]; -16.9% (active) in [2]; -20.2% (active) in assay [3]; 21.1% in [4]; 28% in [5]; -16% (active) in assay [6]. The growth is 16.6% in assay [7]; -23.3% (active) in assay [8]; 12.9% in assay [9]; 0.0095% (active) in assay [10]; -1.91% (active) in assay [11]; -11.4% (active) in assay [12]. Also, the growth in [13] was -24.8% (active); in assay [14] it was 20.9%; in assay [18] it was 7.32% (active); in assay [15] it was 1.45% (active); in assay [16], -17% (active); in assay [17], -17.6% (active).
Consider `O=c1oc2c3ccc4cnccc4c3[nH]c2c2ccccc12`, for which the growth in [1] is -51.3% (active); in assay [2] it was -21.8% (active); in assay [3], 24.3%; in assay [4] it was 46.8%; in assay [5], 25.2%; in [6], 89.1%. Further, the growth is 21.2% in assay [7]; 38.2% in assay [8]; 68.1% in assay [9]; 71.5% in assay [10]; -8.53% (active) in [11]; 32.7% in assay [12]. The growth in assay [13] is -69.8% (active); in [14], 3.35% (active); in assay [18] it was -12.3% (active); in [15], -14.5% (active); in assay [17] it was 28.2%.
As to `COc1cc(N=C2C(=O)N(Cc3ccccc3)c3ccccc32)cc(OC)c1OC`, the growth in [1] was 74.5%; in assay [2], 38.4%; in assay [3] it was 96.6%; in assay [4], 95%; in assay [5], 98.8%; in assay [6] it was 101%. In addition, the growth in assay [7] was 86%; in assay [8], 84.4%; in assay [9], 82.9%; in [10], 94.6%; in assay [11], 83.9%; in [12], 106%. For the same compound, the growth in assay [13] was 98.5%; in assay [14], 103%; in [18] it was 93.8%; in assay [15] it was 99.8%; in assay [17] it was 96.1%.
In the case of `CCOc1nc(-c2ccccc2)cc2c(O)c(C(=O)N/N=C/c3ccc(OC)cc3)[nH]c(=O)c12`, the growth in [1] was 112%; in assay [2], 82.2%; in assay [3], 109%; in assay [4], 125%; in [5], 98.3%; in assay [6], 95.5%. The growth in assay [7] was 82.3%; in assay [8] it was 106%; in [9], 96.8%; in assay [10] it was 105%; in [11], 80.9%; in assay [12], 123%. Further, the growth in assay [13] is 113%; in assay [14], 110%; in assay [18], 101%; in assay [15], 109%; in assay [17] it was 107%.
As to `C=CCOc1ccc2c(c1)CC=C1[C@@H]2CC[C@]2(C)C(=O)/C(=N/O)C[C@@H]12`, the growth in [1] was 23.9%; in assay [2] it was 40.6%; in [3], 91.2%; in assay [4] it was 50.6%; in assay [5] it was 73.3%; in [6], 121%. The growth in [7] is 97.1%; in [8], 108%; in assay [9], 99.2%; in [10], 83.1%; in assay [11], 87.8%; in [12], 89.1%. Also, the growth in assay [13] was 72.6%; in assay [14] it was 79.6%; in assay [15], 66.8%; in assay [16], 74.8%; in assay [17] it was 57.9%.
Take `CCOc1nc(-c2ccccc2)cc2c(O)c(C(=O)NCCCO)[nH]c(=O)c12`: the growth is 141% in [1]; 51.2% in assay [2]; 108% in [3]; 92.4% in assay [4]; 103% in assay [5]; 84.6% in assay [6]. The growth in assay [7] was 57.6%; in assay [8], 93.1%; in assay [9], 100%; in [10], 113%; in assay [11], 97.4%; in assay [12], 97.6%. The growth in assay [13] is 94.9%; in assay [14] it was 96.4%; in assay [18], 90.3%; in assay [15] it was 98.9%; in assay [17] it was 99.1%.
